The text below walks through data of PubChem BioAssay (NCI).

Among the test systems are SK-MEL-2 melanoma; EKVX NSCLC; SN12C renal; UO-31 renal; TK-10 renal; ACHN renal; CAKI-1 renal; A498 renal; CCRF-CEM leukemia; MOLT-4 leukemia; SR leukemia; RPMI-8226 leukemia; OVCAR-8 ovarian; OVCAR-5 ovarian; OVCAR-4 ovarian; SK-OV-3 ovarian; OVCAR-3 ovarian; HS 578T breast; NCI/ADR-RES ovarian; IGROV1 ovarian.
Assay in all cases: NCI-60 one-dose screen, 48 h (100 = growth as untreated, 0 = no growth, -100 = all killed)
What all share (settings): 10 µM unless noted

About 83,000 compounds went through this panel and 20% of them were active in at least one assay; those are over-represented in the sample as a whole.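 How to read the values: 0–100, growth inhibition (40 = 60% inhibited); 0, no net growth; -100 to 0, cell death (-40 = 40% of starting cells died; -100 = all dead).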 Unmarked numbers belong to inactive results. The source made the active and inactive calls. The calls were made as follows: active = growth percent below 10; inactive = the rest.

Consider `CC(=O)c1nc2ccccc2n1CC(=O)c1cccc(Cl)c1`, for which the growth in the assay on SK-MEL-2 melanoma was 61.9%; with EKVX NSCLC, 17.1%; in the assay with SN12C renal it was 31.9%; in the assay with UO-31 renal it was 28.3%; in the assay on TK-10 renal, 34.3%; in the assay with ACHN renal, 51.3%. Also, the growth in the assay with CAKI-1 renal was 5.79% (active); in the assay with A498 renal it was 88.5%; in the assay with CCRF-CEM leukemia, 5.08% (active); in the assay with MOLT-4 leukemia it was 4.87% (active); with SR leukemia, -12.6% (active); in the assay with RPMI-8226 leukemia, -11.8% (active). For the same compound, the growth in the assay with OVCAR-8 ovarian was 10.1%; in the assay on OVCAR-5 ovarian, 47.5%; in the assay on OVCAR-4 ovarian, 22.9%; in the assay with SK-OV-3 ovarian, 17.5%; in the assay on OVCAR-3 ovarian, -31.3% (active); in the assay with HS 578T breast it was 19%. The growth in the assay on NCI/ADR-RES ovarian was 13.9%.

Take `COc1cc2c(cc1-c1c(C)noc1C)ncc1nc(-c3ccccn3)n([C@H](C)COC(F)F)c12`: the growth is 76.3% with SK-MEL-2 melanoma; 59% with EKVX NSCLC; 62.8% in the assay with SN12C renal; 18.8% in the assay with UO-31 renal; 33% in the assay with TK-10 renal; 40.1% in the assay with ACHN renal. Further, the growth is 34.2% with CAKI-1 renal; -12.2% (active) in the assay with A498 renal; 41% in the assay on CCRF-CEM leukemia; 44.4% with MOLT-4 leukemia; 27.8% with SR leukemia; 8.62% (active) in the assay on RPMI-8226 leukemia. The growth is 35.1% with OVCAR-8 ovarian; 76.6% with OVCAR-5 ovarian; 52.6% in the assay with OVCAR-4 ovarian; 9.97% (active) in the assay on SK-OV-3 ovarian; 52.6% in the assay with IGROV1 ovarian; 47.4% with OVCAR-3 ovarian. The growth in the assay with HS 578T breast is 3.88% (active); in the assay on NCI/ADR-RES ovarian it was 33.6%.

On to `CCOC(=O)c1c(CN2CCN(C)CC2)nc2ccc(Cl)cc2c1-c1ccccc1`, for which the growth in the assay with SK-MEL-2 melanoma is 80%; in the assay on EKVX NSCLC it was 66.4%; in the assay on SN12C renal, 92.8%; in the assay on UO-31 renal, 47.3%; in the assay on TK-10 renal, 82.6%; with ACHN renal it was 91.7%. Moreover, the growth in the assay with CAKI-1 renal was 52.8%; with A498 renal it was 90.7%; with CCRF-CEM leukemia, 37.7%; in the assay with MOLT-4 leukemia, 32.5%; with SR leukemia, -2.55% (active); with RPMI-8226 leukemia it was 25.5%. Moreover, the growth with OVCAR-8 ovarian is 84%; with OVCAR-5 ovarian, 69%; in the assay on OVCAR-4 ovarian, 79.4%; in the assay on SK-OV-3 ovarian, 90.7%; in the assay with IGROV1 ovarian, 50.1%; with OVCAR-3 ovarian it was 76.8%. In addition, the growth in the assay with HS 578T breast was 61%; in the assay with NCI/ADR-RES ovarian, 68.7%.

For the compound `Cn1cc(-c2nonc2-c2c[nH]c3ccccc23)c2cccnc21`, the growth with SK-MEL-2 melanoma was 8.48% (active); in the assay with EKVX NSCLC, 49.7%; in the assay with SN12C renal, 39.6%; in the assay on UO-31 renal, 55.7%; with TK-10 renal it was 75.3%; in the assay on ACHN renal it was 60.9%. The growth is 39.3% in the assay with CAKI-1 renal; 17.1% in the assay with A498 renal; 20.2% with CCRF-CEM leukemia; 16.5% in the assay on MOLT-4 leukemia; 23.5% in the assay on SR leukemia; 40.8% in the assay on RPMI-8226 leukemia. Moreover, the growth in the assay on OVCAR-8 ovarian was 47.8%; in the assay with OVCAR-5 ovarian, 72.3%; in the assay with OVCAR-4 ovarian, 74.5%; in the assay with SK-OV-3 ovarian, 41.7%; with IGROV1 ovarian it was 39.4%; in the assay with HS 578T breast, 36.1%. Moreover, the growth with NCI/ADR-RES ovarian was 13%.

Take `CCCc1cc(=O)n2c(C(=O)Nc3ccc(F)cc3)c(C(=O)Nc3ccc(F)cc3)sc2n1`: the growth was 70.7% [30 µM] with SK-MEL-2 melanoma; 62.5% [30 µM] with EKVX NSCLC; 65.7% [30 µM] with SN12C renal; 19.3% [30 µM] in the assay with UO-31 renal; 38.9% [30 µM] in the assay on TK-10 renal; 48.4% [30 µM] in the assay with ACHN renal. The growth was 44.3% [30 µM] in the assay on CAKI-1 renal; 139% [30 µM] in the assay with A498 renal; 77.1% [30 µM] in the assay with CCRF-CEM leukemia; 97.9% [30 µM] with MOLT-4 leukemia; 53.4% [30 µM] in the assay with SR leukemia; 78.2% [30 µM] in the assay with RPMI-8226 leukemia. Moreover, the growth with OVCAR-8 ovarian is 16.6% [30 µM]; in the assay with OVCAR-5 ovarian, 74.7% [30 µM]; in the assay with OVCAR-4 ovarian, 36.9% [30 µM]; with SK-OV-3 ovarian, 48.5% [30 µM]; in the assay with IGROV1 ovarian, 72.6% [30 µM]; with HS 578T breast, 6.12% [30 µM] (active). For the same compound, in the assay with NCI/ADR-RES ovarian, the growth was 33% [30 µM].

As to `Cc1cc(N2CCOCC2)nc(NCc2cc(Nc3ccnc4cc(Cl)ccc34)ccc2F)n1`, the growth in the assay with SK-MEL-2 melanoma was -61.6% (active); in the assay with EKVX NSCLC, 9.33% (active); with SN12C renal it was -72.7% (active); in the assay on UO-31 renal, -50.8% (active); with TK-10 renal, -14.7% (active); with ACHN renal, -12.9% (active). The growth is 3.58% (active) in the assay with CAKI-1 renal; -57.8% (active) with A498 renal; -10.4% (active) in the assay on CCRF-CEM leukemia; -30.3% (active) in the assay with MOLT-4 leukemia; -41.3% (active) with SR leukemia; -40.4% (active) with RPMI-8226 leukemia. The growth with OVCAR-8 ovarian is -48.9% (active); in the assay on OVCAR-5 ovarian it was -17.2% (active); in the assay on OVCAR-4 ovarian, 3.65% (active); with SK-OV-3 ovarian, -40.8% (active); in the assay with IGROV1 ovarian, -14.1% (active); in the assay with HS 578T breast, -14.2% (active). Further, the growth with NCI/ADR-RES ovarian is -56.9% (active).

Turning to `COC(=O)c1cccc(NC(=O)c2ccc(-c3cccc(N)c3)o2)c1`, the growth in the assay on SK-MEL-2 melanoma was 98.3%; in the assay on EKVX NSCLC, 94.5%; in the assay on SN12C renal it was 94%; in the assay on UO-31 renal, 83%; in the assay on TK-10 renal, 125%; in the assay with ACHN renal, 102%. For the same compound, the growth with CAKI-1 renal was 91.3%; in the assay with A498 renal, 105%; in the assay on CCRF-CEM leukemia it was 71.7%; with MOLT-4 leukemia, 85.9%; with SR leukemia, 95.8%; in the assay with RPMI-8226 leukemia, 78.8%. The growth was 75.7% in the assay on OVCAR-8 ovarian; 107% with OVCAR-5 ovarian; 101% in the assay on OVCAR-4 ovarian; 105% with SK-OV-3 ovarian; 100% in the assay with IGROV1 ovarian; 92.2% in the assay on HS 578T breast. In addition, in the assay on NCI/ADR-RES ovarian, the growth was 99.7%.

In the case of `Cc1nn(-c2ccc(F)cc2)c2ncnc(Nc3ccc(NC(=O)Nc4ccc(Cl)c(C(F)(F)F)c4)cc3)c12`, the growth in the assay on SK-MEL-2 melanoma is -7.22% (active); in the assay on EKVX NSCLC, 43.9%; with SN12C renal it was 27.2%; in the assay with UO-31 renal, 40.1%; with TK-10 renal, 26.5%; in the assay on ACHN renal it was 3.49% (active). Also, the growth with CAKI-1 renal is 12.4%; in the assay with A498 renal, 37.9%; in the assay with CCRF-CEM leukemia, 28.9%; in the assay with MOLT-4 leukemia, 26.4%; in the assay on SR leukemia it was 46.1%; with RPMI-8226 leukemia, 19.3%. In addition, the growth with OVCAR-8 ovarian is 35.4%; in the assay with OVCAR-5 ovarian, 70.8%; with OVCAR-4 ovarian it was 23.8%; in the assay on SK-OV-3 ovarian it was 65.7%; in the assay with IGROV1 ovarian, 31%; in the assay with OVCAR-3 ovarian, -4.21% (active). Moreover, the growth was 31.3% in the assay on HS 578T breast and 38.2% with NCI/ADR-RES ovarian.
